{
  "source": "PubChem BioAssay AID1347147",
  "about": "(National Center for Advancing Translational Sciences (NCATS), 2019)",
  "note": "Results filed as inconclusive are left out. Values without a mark were called inactive. The source made the active and inactive calls. The call rests on the fitted dose curve; in most records, active means well fitted inhibition curve with a large enough effect; inconclusive means small, poorly fitted or top-dose-only effect; inactive means no such curve, though single readings can be large or run the other way. Potency means the concentration at half of the fitted maximal effect.",
  "data": [
    {"molecular_target": "N-terminal Xaa-Pro-Lys N-methyltransferase 1 (Homo sapiens) (UniProt Q9BV86)", "sequence (Q9BV86 whole entry, looked up)": "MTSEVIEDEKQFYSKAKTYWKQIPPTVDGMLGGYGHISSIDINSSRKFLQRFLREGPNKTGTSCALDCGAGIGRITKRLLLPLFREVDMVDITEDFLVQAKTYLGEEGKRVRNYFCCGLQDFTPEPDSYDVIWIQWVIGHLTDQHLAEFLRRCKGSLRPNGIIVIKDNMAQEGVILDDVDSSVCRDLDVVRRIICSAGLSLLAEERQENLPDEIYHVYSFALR", "assay": "qHTS Assay for Inhibitors of N-terminal methyltransferase 1 (NTMT1): MTaseGlo Confirmatory Screen, Round 2", "settings": "NTMT1 enzyme, MTase-Glo SAH luminescence; series mostly up to 57.4 µM; activity change, negative = inhibition: at the top concentration", "excerpt": "Assay Submitter (PI): Rong Huang Ph.D, Purdue University, West Lafayette, IN 47907\nThe N-terminal methytransferase 1 is the first methyltransferase that methylates protein alpha-N-amines and plays an important role in regulating cell mitosis, chromatin interactions and DNA repair. It is observed to be over-expressed in various cancer patient tissues like malignant melanoma and colorectal cancer tissues. Knockdown of NTMT1 in cancer cells causes cell mitotic defects and enhances sensitivity to DNA damaging chemotherapeutics. […] These critical cellular processes in which NTMT1 is implicated, coupled with emerging links to cellular dysfunction, strengthen the inference that NTMT1 is a compelling novel anticancer target. Progress have been made in understanding the molecular properties of NTMT1 and the biological consequences of protein alpha-N-terminal methylation, but there are no specific small molecule probes available for NTMT1 to fully characterize its MTase activity. To address this unmet need, a panel of assay is created and established to enable quantitative high-throughput screening (qHTS) for novel, potent, and selective small molecule NTMT1 inhibitors. Two orthogonal qHTS that use different reagents (ThioGlo vs. MTaseGlo) are developed for primary robotic screening against the NCATS chemical library of more than 400,000 small molecules. Identified inhibitors are reacquired, validated, and further characterized.\nMTaseGlo Assay is a luminescence screen that measure the activity of methyltransferases based on the reaction product S-adenosyl homocysteine (SAH). The substrate SAM is converted to SAH upon enzyme activation. MTase-Glo reagent and detection solution convert SAH to ATP and measure the light from the luciferase reaction.\nEarly Translation Branch (ETB)\nNational Center for Advancing Translational Sciences (NCATS)\nNational Institute of Health (NIH)\nNTMT1 enzyme, substrate SPKRIA, control peptide RCC1-6 is provided by the Huang laboratory.\nIn brief, 3 µL of enzyme mixture (final concentrations of 125 nM and 100 µM for NTMT1 and SAM, respectively) into all wells of a 1,536-well solid-bottom white plate (Greiner Bio One, Monroe, NC). 23 nL of DMSO or Ac-RCC1-10 (final concentration range 234 nM to 143 microM) was transferred via Wako Pin-tool (Wako Automation, Richmond, VA) and incubated (RT) for ~15 minutes. Next, 1 µL of substrate (final concentration 1 µM) or buffer was dispensed, and the reaction proceeded for 30 minutes (RT, protected from light) followed by a 1 microL addition of [5X] MTase-Glo Reagent(R). Samples were incubated (RT, protected from light) for 30 minutes to allow for SAH to be converted to ADP, followed by a 5 microL addition of [1X] MTase-Glo Detection Solution(R) to allow for ADP to be converted to ATP, which was then detected with a luciferase reaction. Samples were centrifuged for 15 seconds at 1,000 RPM's, followed by a RT incubation for 30 minutes. Plates were then read using Luminescence optics on a ViewLux detector. Data were normalized to no-enzyme (0% activity) and no-inhibitor (DMSO; 100%) controls, and the resulting percent inhibition data were fitted to a 4-parameter Hill equation using Graphpad Prism.", "values": [
      {"smiles": "Oc1ccc(C2CNCc3sccc32)cc1O", "note": "(stereo not given)", "activity change, negative = inhibition": "-14.8%"},
      {"smiles": "CC[n+]1c(/C=C/C=C2/N(C)c3ccccc3C2(C)C)sc2ccccc21", "Potency": "14.1 µM (active)"},
      {"smiles": "Cc1cccc(C2CN(C)CCc3c2cc(O)c(O)c3Cl)c1", "note": "(stereo not given)", "activity change, negative = inhibition": "0.658%"},
      {"smiles": "Oc1ccc(O)cc1", "activity change, negative = inhibition": "-20.8%"},
      {"smiles": "C[C@H](NC(=O)/C(C#N)=C/c1ccc(O)c(O)c1)c1ccccc1", "activity change, negative = inhibition": "6.78%"},
      {"smiles": "CN1Cc2sccc2C(c2ccc(O)c(O)c2)C1", "note": "(stereo not given)", "activity change, negative = inhibition": "-1.5%"},
      {"smiles": "O=C(Nc1ccc([N+](=O)[O-])cc1Cl)c1cc(Cl)ccc1O", "activity change, negative = inhibition": "-11%"},
      {"smiles": "CCCCNc1ccc(C(=O)OCCN(C)C)cc1", "activity change, negative = inhibition": "1.37%"},
      {"smiles": "N#C/C(=C\\c1ccc(O)c(O)c1)C(=O)c1ccc(O)c(O)c1", "activity change, negative = inhibition": "8.34%"},
      {"smiles": "COc1cc2c(NC3CCN(CC4CCCCC4)CC3)nc(N3CCCCC3)nc2cc1OCCCN1CCCCC1", "activity change, negative = inhibition": "-2.53%"},
      {"smiles": "N#C/C(=C\\c1ccc(O)c(O)c1)C(=O)Nc1ccccc1", "activity change, negative = inhibition": "-12.5%"},
      {"smiles": "N[C@@H](Cc1c[nH]c2ccc(O)cc12)C(=O)O", "Potency": "inactive"},
      {"smiles": "CN(C)[C@@H]1C(=O)C(C(N)=O)=C(O)[C@@]2(O)C(=O)C3=C(O)c4c(O)ccc(Cl)c4[C@@H](O)[C@H]3C[C@@H]12", "activity change, negative = inhibition": "-18.8%"},
      {"smiles": "Cc1ccccc1CNc1ncnc2c1ncn2[C@@H]1O[C@H](CO)[C@@H](O)[C@H]1O", "activity change, negative = inhibition": "16.9%"},
      {"smiles": "O=[N+]([O-])c1ccc2c(c1)S(=O)(=O)C=C2", "activity change, negative = inhibition": "1.82%"},
      {"smiles": "OC[C@H]1O[C@@H](n2cnc3cncnc32)[C@H](O)[C@@H]1O", "Potency": "5.62 µM (active)"},
      {"smiles": "CC(C)(C)c1ccc(S(=O)(=O)/C=C\\C#N)cc1", "activity change, negative = inhibition": "-10.1%"},
      {"smiles": "O=C1NC(=O)C(=Cc2ccc(-c3ccc(F)cc3O)o2)S1", "Potency": "35.5 µM (active)"},
      {"smiles": "CC(C)NC[C@@H](O)c1ccc(O)c(O)c1", "activity change, negative = inhibition": "-15.8%"},
      {"smiles": "CC(=O)/C=C1\\C(=O)N(C)c2ccccc21", "activity change, negative = inhibition": "-4.49%"},
      {"smiles": "Oc1cc2c(cc1O)CN(C(=S)NCCc1ccc(Cl)cc1)CCC2", "activity change, negative = inhibition": "-11.8%"},
      {"smiles": "Nc1ncnc2c1ncn2[C@@H]1O[C@H](CO)[C@@H](O)[C@H]1O", "Potency": "inactive"},
      {"smiles": "O=c1[nH]c(=S)[nH]c(-c2ccccc2)c1Cc1c(O)ccc2ccccc12", "activity change, negative = inhibition": "-4.56%"},
      {"smiles": "CCCCCCCCCCCCCCCCCC(=O)OC(CC(=O)O)C[N+](C)(C)C", "note": "(stereo not given)", "activity change, negative = inhibition": "-7.72%"},
      {"smiles": "N#CC(C#N)=C(N)/C(C#N)=C/c1ccc(O)cc1", "activity change, negative = inhibition": "-11.8%"},
      {"smiles": "Nc1nc(Cl)nc2c1ncn2[C@@H]1O[C@H](COP(=O)(O)OP(=O)(O)OP(=O)(O)O)[C@@H](O)[C@H]1O", "activity change, negative = inhibition": "102%"},
      {"smiles": "S=C(Nc1ccccc1)Nc1nccs1", "activity change, negative = inhibition": "-10.3%"},
      {"smiles": "O=[N+]([O-])c1ccc(CNc2nc(NCc3cccc(C(F)(F)F)c3)nc3nc[nH]c23)cc1", "activity change, negative = inhibition": "-16.1%"},
      {"smiles": "Cc1nn(-c2ccccc2)c(C)c1/C=N/N1CCN(Cc2ccccc2)CC1", "activity change, negative = inhibition": "-0.834%"},
      {"smiles": "Clc1ccc(N2CCN(Cc3c[nH]c4ncccc34)CC2)cc1", "activity change, negative = inhibition": "-5.18%"},
      {"smiles": "CN(C)C(=O)/N=N/C(=O)N(C)C", "activity change, negative = inhibition": "1%"},
      {"smiles": "N.N.N.N.N.N.N.N.N.N.N.N.N.N.O.O.[Ru+4].[Ru+5].[Ru+5]", "Potency": "31.6 µM (active)"},
      {"smiles": "C=CCN1CCc2cc(O)c(O)cc2[C@H](c2ccccc2)C1", "activity change, negative = inhibition": "-6.22%"},
      {"smiles": "N=c1c[n+](N2CCOCC2)[n-]o1", "activity change, negative = inhibition": "-9.88%"},
      {"smiles": "CC(CN1c2ccccc2Sc2ccccc21)N(C)C", "note": "(stereo not given)", "activity change, negative = inhibition": "-1.58%"},
      {"smiles": "O=[N+]([O-])c1ccc(-c2nc(-c3ccc(F)cc3)c(-c3ccncc3)[nH]2)cc1", "activity change, negative = inhibition": "-3.2%"},
      {"smiles": "CCN1CCC[C@H]1CNC(=O)c1cc(S(N)(=O)=O)ccc1OC", "activity change, negative = inhibition": "3.8%"},
      {"smiles": "CC(C)NCC(O)c1ccc(O)c(O)c1", "note": "(stereo not given)", "activity change, negative = inhibition": "-1.85%"},
      {"smiles": "Cc1cc2nc3c(=O)[nH]c(=O)nc-3n(C[C@H](O)[C@H](O)[C@H](O)COP(=O)(O)OP(=O)(O)OC[C@H]3O[C@@H](n4cnc5c(N)ncnc54)[C@H](O)[C@H]3O)c2cc1C", "activity change, negative = inhibition": "756% [at 28.7 µM]"},
      {"smiles": "Cc1ccc(O)c(N=Nc2ccccc2)n1", "Potency": "14.1 µM (active)"}
    ]}
  ]
}
